“And” between values parts separate entries of the source, which are not always exact repeats. Identical values can stand only once. Among all 5,500 compounds or so, about 2,000 (36%) were called active. Roughly 18% stayed inconclusive and do not appear here. No stated cut-off is given here; in the data, active means normalized growth mostly below about 0.91 (no sharp cut-off); inconclusive means no clear call, values can overlap the other calls; inactive means mostly above about 0.92. The list shows a part of the results.
Test: chemical genetic growth profiling, strain panel (AID 1159580);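 further: tested at 20 µM; growth read once vehicle control cultures reached saturation at 30 °C; 1 = growth at the plate median or of vehicle wells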
Details: S. cerevisiae deletion strains, growth OD

Measured: normalized growth

CC(C)(C)NCC(O)c1ccc(O)c(CO)c1 (stereo not given)
inactive: locus YAL013W, strain DEP1, stronger effect = lower value 1 and 1.04 | locus YAL021C, strain ccr4, stronger effect = lower value 1.02 | locus YAL026C, strain drs2, stronger effect = lower value 1.02 | locus YAL030W, strain snc1, stronger effect = lower value 1.02 | locus YAL040C, strain CLN3, stronger effect = lower value 0.991 and 1.01 | locus YBL061C, strain skt5, stronger effect = lower value 1.02 | locus YBR009C, strain hhf1, stronger effect = lower value 0.998 | locus YBR021W, strain FUR4, stronger effect = lower value 1.01 | locus YBR023C, strain chs3, stronger effect = lower value 1.01 | locus YBR171W, strain sec66, stronger effect = lower value 1.02 | locus YBR229C, strain ROT2, stronger effect = lower value 1 | locus YBR231C, strain swc5, stronger effect = lower value 1.01 | locus YBR279W, strain paf1, stronger effect = lower value 1.01 | locus YCL011C, strain gbp2, stronger effect = lower value 0.998 | locus YCL016C, strain dcc1, stronger effect = lower value 1.02 | locus YCL029C, strain bik1, stronger effect = lower value 1.01 | locus YCL061C, strain MRC1 (second series), stronger effect = lower value 1 and 1.01 | locus YCL061C, strain MRC1, stronger effect = lower value 1 | locus YCL069W, strain vba3, stronger effect = lower value 1.02 | locus YCR088W, strain abp1, stronger effect = lower value 1.01 | locus YDL005C, strain med2, stronger effect = lower value 1.01 | locus YDL035C, strain GPR1, stronger effect = lower value 1.04 | locus YDL040C, strain nat1, stronger effect = lower value 1 | locus YDL074C, strain BRE1, stronger effect = lower value 1.06 | locus YDL101C, strain DUN1, stronger effect = lower value 1.01 | locus YDL134C, strain PPH21, stronger effect = lower value 1 | locus YDL185W, strain tfp1, stronger effect = lower value 1.02 | locus YDL192W, strain arf1, stronger effect = lower value 1.02 | locus YDR001C, strain nth1, stronger effect = lower value 1.01 | locus YDR069C, strain doa4, stronger effect = lower value 0.998 | locus YDR101C, strain arx1, stronger effect = lower value 0.972 | locus YDR137W, strain rgp1, stronger effect = lower value 1.01 | locus YDR150W, strain NUM1, stronger effect = lower value 1.01 | locus YDR159W, strain sac3, stronger effect = lower value 0.99 | locus YDR162C, strain NBP2, stronger effect = lower value 1.03 | locus YDR195W, strain ref2 0.99 | locus YDR297W, strain sur2, stronger effect = lower value 1.01 | locus YDR318W, strain mcm21, stronger effect = lower value 1.02 | locus YDR334W, strain swr1, stronger effect = lower value 0.995 | locus YDR335W, strain msn5, stronger effect = lower value 1.02 | locus YDR363W, strain ESC2, stronger effect = lower value 1.03 | locus YDR388W, stronger effect = lower value 1.02 | locus YDR392W, strain spt3, stronger effect = lower value 0.981 | locus YDR502C, strain sam2, stronger effect = lower value 1.02 | locus YEL003W, strain gim4, stronger effect = lower value 1.01 | locus YEL037C, strain rad23, stronger effect = lower value 1.01 | locus YEL061C, strain CIN8 (second series), stronger effect = lower value 1 | locus YEL061C, strain CIN8, stronger effect = lower value 1.01 | locus YER002W, strain NOP16, stronger effect = lower value 0.988 and 1.03 | locus YER015W, strain faa2, stronger effect = lower value 1.02 | locus YER016W, strain bim1, stronger effect = lower value 1.03 | locus YER110C, stronger effect = lower value 1.02 | locus YER111C, strain swi4, stronger effect = lower value 1.01 | locus YER155C, strain BEM2 (second series), stronger effect = lower value 0.982 | locus YER155C, strain BEM2, stronger effect = lower value 1.01 | locus YER167W, strain BCK2, stronger effect = lower value 1.02 | locus YFR010W, strain ubp6, stronger effect = lower value 1.01 | locus YGL078C, strain dbp3, stronger effect = lower value 1.03 | locus YGL086W, strain mad1, stronger effect = lower value 1.01 | locus YGL167C, strain pmr1, stronger effect = lower value 1.02 | locus YGL173C, strain kem1, stronger effect = lower value 1.01 | locus YGL227W, strain vid30, stronger effect = lower value 0.989 | locus YGL240W, strain doc1, stronger effect = lower value 1.02 | locus YGL248W, strain PDE1, stronger effect = lower value 0.998 | locus YGL253W, strain hxk2, stronger effect = lower value 1.01 | locus YGR078C, strain PAC10, stronger effect = lower value 1.02 | locus YGR135W, strain pre9, stronger effect = lower value 1.06 | locus YGR229C, strain SMI1, stronger effect = lower value 1.02 and 1.05 | locus YGR252W, strain gcn5, stronger effect = lower value 1.12 | locus YHR013C, strain ard1, stronger effect = lower value 1.01 | locus YHR027C, strain rpn1, stronger effect = lower value 1.01 | locus YHR030C, strain SLT2, stronger effect = lower value 1.01 and 1.03 | locus YHR079C, strain IRE1 (second series), stronger effect = lower value 1.01 | locus YHR079C, strain IRE1, stronger effect = lower value 1.03 | locus YHR094C, strain hxt1, stronger effect = lower value 1.02 | locus YHR129C, strain ARP1, stronger effect = lower value 1.02 | locus YHR142W, strain chs7, stronger effect = lower value 1 | locus YHR200W, strain rpn10, stronger effect = lower value 1.02 | locus YIL066C, strain RNR3, stronger effect = lower value 1.01 | locus YIL073C, strain SPO22, stronger effect = lower value 1.1 | locus YIL125W, strain kgd1, stronger effect = lower value 1.01 | locus YIR030C, strain dcg1, stronger effect = lower value 1.02 | locus YJL092W, strain hpr5, stronger effect = lower value 1.01 | locus YJL095W, strain BCK1 (second series), stronger effect = lower value 1.03 | locus YJL095W, strain BCK1, stronger effect = lower value 1.01 and 1.03 | locus YJL115W, strain asf1, stronger effect = lower value 1.04 | locus YJL129C, strain trk1, stronger effect = lower value 1 | locus YJL134W, strain LCB3, stronger effect = lower value 1.02 | locus YJL154C, strain vps35, stronger effect = lower value 1.02 | locus YJL164C, strain tpk1, stronger effect = lower value 1 | locus YJL166W, strain qcr8, stronger effect = lower value 0.999 | locus YJL168C, strain set2, stronger effect = lower value 1.01 | locus YJL187C, strain SWE1 (second series), stronger effect = lower value 0.996 | locus YJR043C, strain POL32, stronger effect = lower value 1.03 | locus YJR066W, strain TOR1, stronger effect = lower value 0.979

— PubChem BioAssay AID1159580 (chemical genetic matrix, 2015)
